The nature of assay [1]: qHTS assay to identify small molecule antagonists of the sonic hedgehog signaling (Shh) pathway (AID 1259369; calls by dose curve; also: nearly all actives have a fitted effect of over 45% in size; also: potency is read from the fitted curve at half-maximal effect). An outline of the steps:
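Cells are plated and held 4hr at 37 C, compounds (DMSO) are pinned in, conditioned medium is added to stimulate the pathway, and after 24hr luciferase reagent is added for 30min before luminescence is read.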

Assay [2] is described as follows: qHTS assay to identify small molecule agonists of the androgen receptor (AR) signaling pathway in the presence of an antagonist - cell viability counter screen (AID 1259379).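 Also: MDA-kb2 human breast cancer cells carrying an MMTV luciferase reporter; series mostly up to about 92 µM; nearly all actives have a fitted effect of over 25% in size.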 The procedure, abridged:
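Cytotoxicity is assessed by CellTiter-Fluor in MDA-kb2 cells carrying an MMTV-driven luciferase reporter. Cells receive 3.0uM nilutamide plus compounds at 15 concentrations and incubate 16 hr at 37C without CO2 before fluorescence reading.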
In general terms: In qHTS, concentration-response curves come from the screen itself.

Assay [3] can be described thus: qHTS assay to identify small molecule antagonists of the estrogen receptor beta (ER-beta) signaling pathway - cell viability counter screen (AID 1259382).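 Also: HEK293T cells carrying ER-beta-UAS-bla reporter stimulated with estradiol; series mostly up to about 92 µM; nearly all actives have a fitted effect of over 55% in size.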 An outline of the steps: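 Cytotoxicity counter screen multiplexed with the beta-lactamase antagonist assay: GripTite HEK293T ER-beta-bla cells were treated 16 hr with test chemicals in the presence of 1nM 17-beta-estradiol, and viability was measured by CellTiter-Glo.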

Assay [4] concerns the target Estrogen receptor (Homo sapiens) (UniProt P03372). Nature of the assay: qHTS assay to identify small molecule agonists of the estrogen receptor alpha (ER-alpha) signaling pathway in the presence of an antagonist (AID 1259383; calls by dose curve; also: top concentration of the series differs between compounds; nearly all actives have a fitted effect of over 15% in size). The procedure, abridged:
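Agonist-mode confirmation in the presence of the ER antagonist ICI-182,780 at 10.0nM final. Breast-derived VM7Luc4E2 reporter cells were exposed to compounds for 22hr, and ERE-driven luciferase was quantified by luminescence.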

The nature of assay [5]: qHTS assay to identify small molecule agonists or antagonists of the thyroid stimulating hormone receptor (TSHR) signaling pathway - wild type cell line counter screen (AID 1259384; calls by dose curve). An outline of the steps: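 Wild-type Hek293 cells, 800/well, 18 h at 37C, then compound with Ro20-1724 for 30 min RT. cAMP by HTRF (cAMP-d2/anti-cAMP cryptate), 1 h RT, fluorescence read. 15 concentrations, triplicates.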

Assay [6] can be described thus: qHTS assay to identify small molecule agonists of the estrogen receptor alpha (ER-alpha) signaling pathway in the presence of an antagonist - cell viability counter screen (AID 1259386).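 Also: cells exposed to compounds for 22 h at 37 °C before the viability read; nearly all actives have a fitted effect of over 30% in size.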 Also: potency is read from the fitted curve at half-maximal effect. As to activity change, negative = cytotoxicity: series mostly up to about 92 µM. The procedure, abridged: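 Cytotoxicity was measured in parallel with the ERE-luciferase agonist screen, in the same wells. The cells were VM7Luc4E2, which endogenously express ER-alpha, and treatment was with compounds plus 10.0nM ICI-182,780 for 22hr.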

Assay [7] has as its target Progesterone receptor (Homo sapiens) (UniProt P06401). In words: qHTS assay to identify small molecule agonists of the progesterone receptor (PR) signaling pathway (AID 1346784; calls by dose curve; also: nearly all actives have a fitted effect of over 30% in size; also: potency is read from the fitted curve at half-maximal effect). The procedure, abridged:
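Beta-lactamase reporter read-out: after 16 hr compound treatment at 37C and a further 2 hr at room temperature with LiveBLAzer B/G FRET substrate, fluorescence was measured in PR-UAS-bla HEK 293T cells grown in 2% charcoal-stripped serum.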

Assay [8] in a line: qHTS assay to identify small molecule antagonists of the progesterone receptor (PR) signaling pathway - cell viability counter screen (AID 1346798). Also: nearly all actives have a fitted effect of over 50% in size. Also: potency is read from the fitted curve at half-maximal effect. As to activity change, negative = cytotoxicity: series mostly up to about 92 µM. The procedure, abridged: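 HEK293T PR-UAS-bla, 2% charcoal-stripped FBS; 4 hr pre-plate; cpd + R5020, 16 h 37C; LiveBLAzer read first; then CellTiter-Glo 30 min RT, luminescence.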
Assay [9] in a line: qHTS assay to identify small molecule antagonists of the TGF-beta/Smad signaling pathway - cell viability counter screen (AID 1346824). Also: nearly all actives have a fitted effect of over 50% in size. An outline of the steps:
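SBE-bla HEK 293T cells, incubated overnight, then compound plus 0.25 ng/mL TGF-beta1 (stock added) for 5 hr at 37 C. Viability was read in the same wells by CellTiter-Glo luminescence after 30 min at room temperature.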

Assay [10] is described as follows: qHTS assay to identify small molecule agonists of the TGF-beta/Smad signaling pathway - cell viability counter screen (AID 1346829). Also: top concentration of the series differs between compounds; nearly all actives have a fitted effect of over 45% in size. An outline of the steps:
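In parallel with the Smad reporter read, viability of HEK 293T cells stably carrying SBE-bla is quantified by ATP luminescence following 5 hr compound treatment.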

Assay [11] concerns the target Thyrotropin-releasing hormone receptor (Homo sapiens) (UniProt P34981). Nature of the assay: qHTS assay to identify small molecule antagonists of the thyrotropin-releasing hormone receptor (TRHR) signaling pathway (AID 1346877; active = well fitted inhibition curve with a large enough effect in the repeat runs, not every such curve was filed as active; also: series mostly up to about 51 µM). The procedure, abridged: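 Antagonism is measured as suppression of the calcium response to 1 nM TRH in TRHR-HEK293 cells that have been dye-loaded for 2 h at 37 °C after overnight plating. Each compound is tested at 15 concentrations in triplicate.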

The target is the same in assay [12]. In words: qHTS assay to identify small molecule agonists of the thyrotropin-releasing hormone receptor (TRHR) signaling pathway (AID 1346891; calls by dose curve; also: series mostly up to about 58 µM). An outline of the steps:
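Intracellular calcium rise, read as fluorescence every second for 3 min, served as the agonist signal in dye-loaded HEK293 cells expressing TRHR; each compound ran at 15 concentrations in triplicate.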

The nature of assay [13]: qHTS assay to identify small molecule agonists of the estrogen receptor beta (ER-beta) signaling pathway - cell viability counter screen (AID 1259380). Also: nearly all actives have a fitted effect of over 30% in size. Also: potency is read from the fitted curve at half-maximal effect. An outline of the steps: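 Cytotoxicity is measured in parallel with the reporter screen: after 16 hr compound exposure at 37C and a 2 hr LiveBLAzer step, CellTiter-Glo is added to the same ER-beta-UAS-bla HEK293T wells and luminescence read after 30 min.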

For assay [14], the target named is Progesterone receptor (Homo sapiens) (UniProt P06401). In words: qHTS assay to identify small molecule antagonists of the progesterone receptor (PR) signaling pathway (AID 1346795; active = well fitted inhibition curve with a large enough effect in the signal ratio in the repeat runs, not every such curve was filed as active; the % refers to the signal ratio; also: potency is read from the fitted curve at half-maximal effect). The procedure, abridged: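 Read-out is fluorescence from the LiveBLAzer B/G FRET substrate, cleaved by a UAS-controlled beta-lactamase in PR-UAS-bla HEK293T cells after 16 hr exposure to compound plus 1 nM promegestone (final), followed by 2 hr at room temperature.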
Progesterone receptor (Homo sapiens), sequence (P06401 whole entry, looked up): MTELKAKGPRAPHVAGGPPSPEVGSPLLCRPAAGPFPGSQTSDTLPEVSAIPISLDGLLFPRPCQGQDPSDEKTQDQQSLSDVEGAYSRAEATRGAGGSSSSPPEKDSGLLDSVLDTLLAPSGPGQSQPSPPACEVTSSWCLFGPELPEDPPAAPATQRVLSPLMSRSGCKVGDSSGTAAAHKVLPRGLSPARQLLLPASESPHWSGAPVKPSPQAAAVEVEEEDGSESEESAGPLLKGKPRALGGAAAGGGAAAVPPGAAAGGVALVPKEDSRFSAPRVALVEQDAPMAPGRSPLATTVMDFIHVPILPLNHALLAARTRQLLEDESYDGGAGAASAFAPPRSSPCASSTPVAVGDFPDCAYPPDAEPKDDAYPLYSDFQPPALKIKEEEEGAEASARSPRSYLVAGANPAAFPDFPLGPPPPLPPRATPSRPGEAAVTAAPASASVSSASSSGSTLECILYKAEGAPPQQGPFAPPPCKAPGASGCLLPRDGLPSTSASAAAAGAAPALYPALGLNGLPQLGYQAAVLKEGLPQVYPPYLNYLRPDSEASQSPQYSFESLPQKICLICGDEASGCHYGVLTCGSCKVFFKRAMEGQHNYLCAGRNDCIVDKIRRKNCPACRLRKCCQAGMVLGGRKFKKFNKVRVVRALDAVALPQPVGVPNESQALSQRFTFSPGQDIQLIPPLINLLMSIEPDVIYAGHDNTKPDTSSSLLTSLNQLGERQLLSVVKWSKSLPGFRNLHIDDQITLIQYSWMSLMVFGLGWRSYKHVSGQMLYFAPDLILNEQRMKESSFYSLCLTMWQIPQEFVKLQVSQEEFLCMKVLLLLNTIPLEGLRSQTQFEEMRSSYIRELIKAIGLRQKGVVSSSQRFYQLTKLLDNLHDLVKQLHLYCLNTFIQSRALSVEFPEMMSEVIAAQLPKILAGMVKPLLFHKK

A short description of assay [15]: qHTS assay to identify small molecule agonists of the progesterone receptor (PR) signaling pathway - cell viability counter screen (AID 1346799; calls by dose curve; also: nearly all actives have a fitted effect of over 45% in size). The procedure, abridged:
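Luminescence from CellTiter-Glo, added after the beta-lactamase FRET read in the same wells, gave cytotoxicity in PR-UAS-bla HEK293T cells treated with compounds for 16 hr at 37C.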

The target in assay [16] is Thyrotropin receptor (Homo sapiens) (UniProt P16473). In words: qHTS assay to identify small molecule antagonists of the thyroid stimulating hormone receptor (TSHR) signaling pathway (AID 1259385; calls by dose curve; also: nearly all actives have a fitted effect of over 20% in size). The procedure, abridged: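 TSHR-HEK293 cells (800/well) plated 18 h, then compounds with Ro20-1724 and TSH at 1.5 ng/mL final, 30 min at room temperature. cAMP quantified by HTRF (cAMP-d2/anti-cAMP-cryptate, 1 h); 15 concentrations in triplicate.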
Thyrotropin receptor (Homo sapiens), sequence (P16473 whole entry, looked up): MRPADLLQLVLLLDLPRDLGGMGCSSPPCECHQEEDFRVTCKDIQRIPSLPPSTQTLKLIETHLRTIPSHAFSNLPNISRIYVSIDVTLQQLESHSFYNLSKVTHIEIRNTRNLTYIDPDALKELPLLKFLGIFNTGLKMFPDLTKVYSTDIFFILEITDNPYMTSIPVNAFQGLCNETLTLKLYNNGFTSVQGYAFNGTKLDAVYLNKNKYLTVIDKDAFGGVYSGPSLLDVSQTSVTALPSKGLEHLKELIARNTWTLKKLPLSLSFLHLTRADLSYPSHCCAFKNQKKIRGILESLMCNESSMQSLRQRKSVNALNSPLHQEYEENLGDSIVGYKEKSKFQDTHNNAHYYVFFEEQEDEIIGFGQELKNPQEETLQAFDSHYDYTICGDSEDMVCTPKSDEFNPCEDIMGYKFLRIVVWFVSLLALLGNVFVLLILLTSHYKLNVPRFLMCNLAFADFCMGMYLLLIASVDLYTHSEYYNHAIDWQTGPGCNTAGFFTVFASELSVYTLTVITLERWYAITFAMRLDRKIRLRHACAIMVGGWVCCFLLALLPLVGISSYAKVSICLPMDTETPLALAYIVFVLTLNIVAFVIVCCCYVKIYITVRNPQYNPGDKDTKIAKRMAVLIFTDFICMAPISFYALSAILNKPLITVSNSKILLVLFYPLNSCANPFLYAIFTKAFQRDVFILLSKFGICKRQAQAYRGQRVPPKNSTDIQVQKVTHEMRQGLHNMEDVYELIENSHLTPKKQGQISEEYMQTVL

Assay [17] is described as follows: qHTS assay to identify small molecule agonists of the TGF-beta/Smad signaling pathway (AID 1346859; active = well fitted activation curve with a large enough effect in the signal ratio in the repeat runs, not every such curve was filed as active; the % refers to the signal ratio; also: series mostly up to about 77 µM). An outline of the steps: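 SBE-bla HEK 293T, 4,000 cells/well, plated o/n; cpd in DMSO, 5 hr, 37 C/5% CO2; B/G FRET substrate 2 hr RT; ex 405, em 460/530 nm.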
Assay [18] concerns the target Androgen receptor (Homo sapiens) (UniProt P10275). In words: qHTS assay to identify small molecule agonists of the androgen receptor (AR) signaling pathway in the presence of an antagonist (AID 1259381; calls by dose curve; also: nearly all actives have a fitted effect of over 15% in size). An outline of the steps:
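Agonist-mode confirmation screen: human MDA-kb2 cells stably expressing luciferase under an MMTV promoter bearing AR and GR response elements, co-treated with 3.0uM nilutamide (final). Luminescence measured after 16hr compound incubation.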

Ten molecules from PubChem BioAssay (Tox21) can be followed below.

Unmarked numbers belong to inactive results. Results filed as inconclusive are left out. Activity calls are given as the source filed them. Unless noted, calls follow the shape of the dose curve; as a rule, active = well fitted curve in the direction sought with a large enough effect in the repeat runs; inconclusive = weak or mixed curves; inactive = no such curve, though single readings can be large; an effect the other way counts as inactive or inconclusive.
% is scaled to controls: 0 for no effect and ±100 for the full control effect.

Estrogen receptor (Homo sapiens), sequence (P03372 whole entry, looked up): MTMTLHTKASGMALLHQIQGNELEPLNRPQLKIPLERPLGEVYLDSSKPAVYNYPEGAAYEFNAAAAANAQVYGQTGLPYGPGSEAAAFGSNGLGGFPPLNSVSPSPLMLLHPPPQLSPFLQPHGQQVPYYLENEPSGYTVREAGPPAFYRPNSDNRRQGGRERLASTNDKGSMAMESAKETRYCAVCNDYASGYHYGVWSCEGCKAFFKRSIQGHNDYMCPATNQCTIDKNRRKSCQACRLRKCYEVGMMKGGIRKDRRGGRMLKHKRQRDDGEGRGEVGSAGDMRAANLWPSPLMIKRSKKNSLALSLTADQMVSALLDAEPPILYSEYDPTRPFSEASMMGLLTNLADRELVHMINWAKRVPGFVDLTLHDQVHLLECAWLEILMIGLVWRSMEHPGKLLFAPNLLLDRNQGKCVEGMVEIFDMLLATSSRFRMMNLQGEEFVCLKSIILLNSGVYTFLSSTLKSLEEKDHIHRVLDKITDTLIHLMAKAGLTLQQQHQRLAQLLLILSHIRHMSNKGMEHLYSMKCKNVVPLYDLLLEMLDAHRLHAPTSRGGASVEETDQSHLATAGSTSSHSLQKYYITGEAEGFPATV
Thyrotropin-releasing hormone receptor (Homo sapiens), sequence (P34981 whole entry, looked up): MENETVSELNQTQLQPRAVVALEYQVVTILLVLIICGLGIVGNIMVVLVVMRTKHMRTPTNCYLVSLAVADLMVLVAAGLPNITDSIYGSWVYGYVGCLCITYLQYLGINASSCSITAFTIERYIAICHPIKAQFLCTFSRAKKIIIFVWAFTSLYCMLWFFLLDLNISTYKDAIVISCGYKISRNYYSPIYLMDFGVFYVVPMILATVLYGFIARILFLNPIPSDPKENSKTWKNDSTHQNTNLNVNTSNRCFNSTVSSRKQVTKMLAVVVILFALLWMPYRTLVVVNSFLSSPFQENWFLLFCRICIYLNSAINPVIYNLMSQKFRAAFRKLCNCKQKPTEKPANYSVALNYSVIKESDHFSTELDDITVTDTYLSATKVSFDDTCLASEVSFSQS
Androgen receptor (Homo sapiens), sequence (P10275 whole entry, looked up): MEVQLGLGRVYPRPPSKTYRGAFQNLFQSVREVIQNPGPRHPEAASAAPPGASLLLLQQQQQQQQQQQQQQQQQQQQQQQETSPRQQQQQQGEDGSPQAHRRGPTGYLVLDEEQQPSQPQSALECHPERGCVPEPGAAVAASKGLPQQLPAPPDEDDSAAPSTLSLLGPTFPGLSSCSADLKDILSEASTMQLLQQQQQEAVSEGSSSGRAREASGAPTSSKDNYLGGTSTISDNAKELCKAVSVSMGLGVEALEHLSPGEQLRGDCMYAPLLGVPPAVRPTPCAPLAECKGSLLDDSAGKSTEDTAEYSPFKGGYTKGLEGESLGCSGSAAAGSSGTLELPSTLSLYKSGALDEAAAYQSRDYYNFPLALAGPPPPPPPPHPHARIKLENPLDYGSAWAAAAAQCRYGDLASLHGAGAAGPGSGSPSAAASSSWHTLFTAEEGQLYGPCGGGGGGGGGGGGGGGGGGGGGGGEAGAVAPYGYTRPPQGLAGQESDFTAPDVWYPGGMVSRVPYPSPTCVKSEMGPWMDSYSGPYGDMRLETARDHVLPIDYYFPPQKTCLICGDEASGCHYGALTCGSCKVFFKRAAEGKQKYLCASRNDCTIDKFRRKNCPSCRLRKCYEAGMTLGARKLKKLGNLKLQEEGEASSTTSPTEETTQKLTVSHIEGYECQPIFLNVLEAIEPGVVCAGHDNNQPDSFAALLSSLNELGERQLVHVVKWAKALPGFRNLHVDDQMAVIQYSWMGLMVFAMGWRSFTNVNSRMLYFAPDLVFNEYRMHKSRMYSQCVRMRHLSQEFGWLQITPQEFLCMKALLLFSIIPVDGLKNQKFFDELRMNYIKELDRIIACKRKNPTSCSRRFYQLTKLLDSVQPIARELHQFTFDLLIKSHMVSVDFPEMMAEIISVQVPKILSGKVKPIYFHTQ

On to `C[C@H]1C[C@H]2[C@@H]3CCC4=CC(=O)C=C[C@]4(C)[C@@]3(Cl)[C@@H](O)C[C@]2(C)[C@@]1(O)C(=O)CO`, for which the Potency result in [1], in assay [2], in [3], in assay [4], in [5] and in assay [6] was “inactive” each time. Moreover, the Potency result in assay [8], in [9] and in [12] was “inactive” in each case. Moreover, in assay [7], the Potency was 0.0237 µM (active). Besides, the result in assay [10] and in assay [11] was inactive.

On to `O=C(NCCO[N+](=O)[O-])c1cccnc1`, for which the Potency result in assay [1], in assay [2], in [13], in assay [3], in assay [5] and in [6] was “inactive” throughout. In addition, the Potency result in assay [7], in assay [14], in assay [8], in [15], in [9] and in [12] was “inactive” each time. Moreover, the call in assay [10] and in [11] was inactive.

As to `C[N+]1(C)CCC(OC(=O)C(O)(c2ccccc2)C2CCCC2)C1` (stereo unspecified), the Potency entry in assay [1], in assay [13], in assay [3], in assay [4], in assay [5] and in assay [16] was “inactive” each time. Besides, the Potency entry in [6], in assay [7], in [14], in assay [8], in assay [15] and in assay [9] was “inactive” throughout. The Potency entry in assay [17] and in assay [12] was “inactive” each time. In assay [10], the molecule was classed as inactive.

Consider `O=C(O)CC(=O)C(=O)O`, for which the Potency in assay [1] was 54.6 µM (active). Besides, the Potency result in assay [2], in [13], in [3], in assay [5], in assay [16] and in [7] was “inactive” in each case. Further, the Potency entry in assay [15], in assay [9] and in [17] was “inactive” throughout. In addition, the result in assay [10] was inactive.

Turning to `CN(C)c1ccc(/C=C/c2ccc([N+](=O)[O-])cc2)cc1`, the activity change, negative = inhibition in [1] is 48% [at 8.39 µM]; in assay [16], -4.14% [at 8.39 µM]; in [14], -17.2% [at 8.39 µM]. The activity change, negative = cytotoxicity in assay [2] was 4.91% [at 8.39 µM]; in assay [13] it was -2.6% [at 8.39 µM]; in assay [3] it was -2.95% [at 8.39 µM]; in [6] it was 3.06% [at 8.39 µM]; in assay [8], -5% [at 8.39 µM]; in assay [15], -0.149% [at 8.39 µM]. Also, the activity change, negative = cytotoxicity in assay [10] was 8.79% [at 6.97 µM]. For the same molecule, the cAMP activity change in assay [5] is 6.39% [at 8.39 µM, hits give high values]. The viability change, negative = cytotoxic in [9] is -3.22% [at 6.97 µM]. For the same molecule, the activation in assay [17] is -9.78% [at 6.97 µM].

Take `CCOc1ccc(N)c([N+](=O)[O-])c1`: the Potency result in [1], in assay [13], in assay [3], in [4], in assay [5] and in assay [16] was “inactive” throughout. The Potency result in assay [7], in assay [8], in [15], in assay [9], in [17] and in assay [12] was “inactive” in each case. Further, the call in assay [10] and in assay [11] was inactive.

On to `CCCCC/C=C\C/C=C\CCCCCCCC(=O)NC(C)c1ccccc1` (stereo unspecified), for which the Potency in assay [1] is 13.3 µM (active). Also, the Potency entry in assay [2], in assay [3], in assay [4], in [5], in assay [7] and in assay [9] was “inactive” throughout. Also, in assay [10], the outcome was inactive.

Regarding `CC(=O)c1ccc2c(c1)N(CCCN(C)C)c1ccccc1S2`, the Potency result in assay [1], in assay [2], in assay [4], in [5], in [16] and in assay [6] was “inactive” each time. Also, the Potency entry in assay [7], in assay [14], in assay [15], in assay [9], in [17] and in assay [12] was “inactive” each time. The molecule was called inactive in assay [10] and in assay [11].

For the molecule `Cc1cccc(C)c1OCC(=O)N[C@@H](Cc1ccccc1)[C@@H](O)C[C@H](Cc1ccccc1)NC(=O)[C@H](C(C)C)N1CCCNC1=O`, the Potency in assay [1] was 29.8 µM (active); in assay [13] it was 23.7 µM (active); in assay [6] it was 29.8 µM (active); in [8] it was 29.8 µM (active). Besides, the Potency result in assay [18], in [4], in assay [5], in [16] and in assay [9] was “inactive” throughout.

Regarding `CCCCCCc1ccc(-c2ccc(C#N)cc2)cc1`, the Potency result in assay [1], in assay [2], in assay [3], in assay [5], in [16] and in [6] was “inactive” in each case. The Potency entry in assay [8], in [9] and in [17] was “inactive” each time. Also, the Potency in assay [14] is 21.3 µM (active). Besides, the outcome in [10] was inactive.
